Compound activity (PubChem)
Rows were chosen to be rich in hits. Some 3.5% of all compounds tested hit in one or more screens of this group.
SARS 3CLpro inh: SARS-CoV 3CLpro protease inhibition. P0C6X7. recombinant SARS-CoV 3CLpro, quenched FRET peptide cleavage. inhibition, % at 6 µM. hit rate 0.14% among 290,000. AID 1706; in the data active = inhibition above about 12%
BoNT F protease: BoNT F light chain protease inhibition | Multiplex microsphere protease cleavage assay, flow cytometry | inhibition, % at 10 µM | hit rate 0.22% among 360,000; in the data active = inhibition above about 35%, passing the limit was not always enough; also: plate controls were buffer without enzyme for full effect and enzyme alone for no effect
Bead autofluor: flagged as autofluorescent in microsphere protease counterscreen; hit rate 3.1% among 360,000; compound autofluorescence counterscreen, microsphere flow cytometry; active compounds read high; fluorescence intensity (concentration not given with the values); in the data active = fluorescence intensity above about 16000
Anthrax LF inh2: blocks Bacillus anthracis lethal factor protease. hit rate 0.12% among 360,000. P15917. inhibition, % at 10 µM. multiplex microsphere protease cleavage assay, LF. AID 588501; in the data active = inhibition above about 30%; also: plate controls were buffer without enzyme for full effect and enzyme alone for no effect
BoNT-A LC inh2: BoNT A light chain protease inhibition. multiplex microsphere protease substrate cleavage, flow cytometry. inhibition, % at 10 µM. hit rate 0.17% among 360,000. AID 588499; in the data active = inhibition above about 30%; also: plate controls were buffer without enzyme for full effect and enzyme alone for no effect
BoNT-A LC CP2: BoNT/A light chain protease inhibition; hit rate 10% among 150; shares compounds with BoNT-A LC inh2; inhibition, % at 10 µM; multiplex microsphere protease cleavage assay, flow cytometry; in the data active = inhibition above about 24%
Anthrax LF CP2: blocks anthrax lethal factor protease | hit rate 7% among 150 | shares compounds with BoNT-A LC inh2 | inhibition, % at 10 µM | multiplex microsphere protease cleavage assay
BoNT-F LC CP2: blocks botulinum neurotoxin F light chain protease. multiplex microsphere protease cleavage assay, flow cytometry. inhibition, % at 10 µM. hit rate 7% among 150. shares compounds with BoNT-A LC inh2
* hit, by the source's call; . = no result given. Rule as the data show it, unless noted: active = inhibition above about 25%; inactive = the rest.

SMILES | SARS 3CLpro inh | BoNT F protease | Bead autofluor | Anthrax LF inh2 | BoNT-A LC inh2 | BoNT-A LC CP2 | Anthrax LF CP2 | BoNT-F LC CP2
CCOc1ccc(C(c2c(NC(=O)c3ccco3)sc(C)c2C)N2CCOCC2)cc1 (centres undefined) | . | -2 | 4093 | -8 | -1 | . | . | .
CN(CC(=O)Nc1ccccc1Cl)C(=O)COC(=O)c1cc([N+](=O)[O-])ccc1N1CCOCC1 | . | 2 | 4161 | -3 | 3 | . | . | .
COc1ccc(C(CNC(=O)c2cc(S(=O)(=O)N3CCCCC3)ccc2C)N2CCCC2)cc1 (centres undefined) | . | 45* | 19413* | 10 | -4 | -13 | 3 | 35*
CCOc1ccccc1N(CC)C(=O)c1ccc2c(=O)n3c(nc2c1)CCCCC3 | -1 | -2 | 4475 | 0 | 0 | . | . | .
Cc1cc2nc(-c3cccc(Cl)c3)c(Cc3ccsc3)n2c(C)c1Br | . | -6 | 6217 | 3 | 3 | 9 | -5 | 2
COc1ccccc1C(CNC(=O)c1ccc(C)c(S(=O)(=O)N2CCCCC2)c1)N1CCCC1 (centres undefined) | . | -12 | 71619* | -2 | -89 | -7 | 2 | 25*
COc1ccc(C(CNC(=O)c2ccc(OC)c(S(=O)(=O)N3CCCC3)c2)N2CCCC2)cc1 (centres undefined) | . | 40* | 21380* | 1 | -12 | -17 | 2 | 24
